Test results from PubChem BioAssay AID1233 (SRMLSC, 2008).
Potency and affinity values are given separately. Active and inactive are the calls of the source.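 The calls were made as follows: active = a dose-response curve fit returns a half-maximal inhibitory concentration, extrapolated values included; inactive = the fit returns no such concentration.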

Target: HMG-CoA reductase [Enterococcus faecalis] (UniProt Q9FD70)
Assay: inhibitors of E. faecalis class II HMGR, confirmation, biochemical, Enterococcus faecalis (AID 1233)

Row | Compound | outcome
1 | O=C(O)CCC(=O)NNC(=O)c1ccc(Br)cc1 | inactive
2 | CC(=O)NC(Cc1cccc(F)c1)C(=O)NC1CCN(c2ncccc2[N+](=O)[O-])CC1 (stereo unspecified) | inactive
3 | COC(=O)c1ccccc1NC(=O)CSc1nnc(CNS(=O)(=O)c2ccc(C)cc2)n1C | inactive
4 | CCCCOc1ccccc1NC(=O)CC1SC(=NCC)N(CC)C1=O (stereo unspecified) | inactive
5 | Cc1ccc(C2C(C(=O)c3ccco3)=C(O)C(=O)N2c2nnc(C)s2)cc1 (stereo unspecified) | inactive
6 | CN(C)CCNC(=O)c1ccc(COc2ccc(Cl)cc2Cl)cc1 | inactive
7 | Nc1c(C(=O)c2ccccc2)sc2c1c(=O)[nH]c(=O)n2-c1ccccc1 | inactive
8 | COC(=O)[C@@]1(Cc2ccc(OC)cc2)[C@H]2c3cc(C(=O)N(C)C)n(CCc4ccc(OC)c(Br)c4)c3C[C@H]2CN1C(=O)c1ccccc1 | inactive
9 | CCCCc1c(O)nc(SCC(=O)c2ccccc2)[nH]c1=O | inactive
10 | O=C(OCC(=O)N1CCN(C(=O)c2ccco2)CC1)c1cc(-c2ccco2)nc2ccccc12 | inactive
11 | Cc1cccc(C)c1N1CCN(C(=O)N2CCCCC2)CC1 | inactive
12 | Cc1csc(NC(=O)c2cnccn2)n1 | inactive
13 | Cc1ccccc1NC(=O)Cn1c(CCC(=O)O)ccc1-c1cccs1 | inactive
14 | O=C(Nc1ccccc1)C(Cc1ccccc1)NC(=O)C12CC3CC(CC(C3)C1)C2 (stereo unspecified) | inactive
15 | COc1ccc(-c2nc(CN3CCCCC3c3cccnc3)c(C)o2)c(F)c1 (stereo unspecified) | inactive
16 | CCN(CC)S(=O)(=O)c1cccc(C(=O)Nc2cc(C)cc(C)c2)c1 | inactive
17 | CCn1c(C)nc2cc(S(=O)(=O)C(F)(F)C(F)C(F)(F)F)ccc21 (stereo unspecified) | inactive
18 | S=c1[nH]c2cc(Cl)ccc2s1 | inactive
19 | Cc1ccsc1C=C1C(=O)c2ccccc2C1=O | inactive
20 | CCCNCc1cc(OC)c(OCc2ccccc2)cc1Br | inactive
21 | CN(CC(=O)NCCc1ccccc1)S(=O)(=O)c1ccccc1 | inactive
22 | Clc1ccc2c(c1)C(c1cccs1)=NNC(c1cccnc1)=N2 | inactive
23 | Cc1ccc(S(=O)(=O)N(C)Cc2ccc(-c3nnco3)cc2)cc1 | inactive
24 | CCCC(=O)Nc1sc(C(=O)Nc2cccc(N)c2)c(C)c1C(=O)OC | inactive
25 | COC(=O)C(C(=O)OC)c1ccc(N)cc1 | inactive
26 | COc1ccc(C/C(C)=N/NS(=O)(=O)c2ccc(Br)cc2)cc1 | inactive

Row | Compound | outcome
27 | NC1=NC(=O)S/C1=C\c1ccc(F)cc1 | inactive
28 | O=[N+]([O-])c1ccc(C(=Nc2cccc3ccccc23)N2CCOCC2)cc1 | inactive
29 | O=C(NCc1ccc2[nH]c3c(c2c1)CCCC3)c1ccc(S(=O)(=O)N2CCCC2)cc1 | inactive
30 | CCOC(=O)C1CCN(C(=O)CN(c2ccc3c(c2)OCCO3)S(C)(=O)=O)CC1 | inactive
31 | COC(=O)CNC(=O)CSc1nnc2cc(C)c3ccccc3n12 | inactive
32 | CCN(C(=O)CCc1nc(-c2ccccc2F)no1)c1cc(OC)ccc1OC | inactive
33 | CC1CCCC(NC(=O)CN(C)S(=O)(=O)c2cnc[nH]2)C1C (stereo unspecified) | inactive
34 | COc1ccc(Nc2ccc(S(=O)(=O)N3CCCCC3)cc2[N+](=O)[O-])cc1 | inactive
35 | Cc1ccc(C(=O)NCc2ccccc2)c(F)c1F | inactive
36 | COc1ccc(-c2c(N)n[nH]c2C)cc1OC | inactive
37 | CN(C)S(=O)(=O)c1ccc(NC(=O)N2CCOCC2)cc1 | inactive
38 | Cc1ccccc1NC(=S)NCc1ccc2c(c1)cc(C)n2C | inactive
39 | CCCS(=O)(=O)N1CCN(C(=O)c2ccc(-c3ccccc3)cc2)CC1 | inactive
40 | Cc1ccc(C(=O)c2c(NC(=O)c3ccccc3)sc(C)c2C)cc1 | inactive
41 | O=C(NCC1CCCO1)C(c1cccs1)N(Cc1cccs1)C(=O)Cn1nnc(-c2cccs2)n1 (stereo unspecified) | inactive
42 | CCCCn1c(=O)c2ccccc2c2ccccc2c1=O | inactive
43 | CN(C)c1ccc2c3c(ccc(N(C)C)c13)COC2 | inactive
44 | CC(=O)Nc1ccc2c(c1)OCCO2 | inactive
45 | C/C(=N/NC(=O)c1cc(O)c(O)c(O)c1)c1ccc([N+](=O)[O-])cc1 | inactive
46 | COCc1cc(C)n(CC(=O)OC)c(=O)c1C#N | inactive
47 | COc1ccc(NC(=O)N(Cc2cc3ccc(OC)cc3[nH]c2=O)CC2CCCO2)cc1 (stereo unspecified) | inactive
48 | CC(C)NC(=O)CSc1nc2ccccc2n1CC(=O)N(C(C)C)C(C)C | inactive
49 | C#CCn1c(-c2cccs2)nc2ccccc21 | inactive
50 | COc1ccc(NC(=S)NCc2cccn2C)cc1 | inactive
51 | COC(=O)C1=C(C)Nc2c(c(=O)n(C)c(=O)n2C)C1c1cccnc1 (stereo unspecified) | inactive
